# Source: PubChem BioAssay (NCATS)
# A number with no mark means an inactive call. Results filed as inconclusive are left out. A call without a number means that no potency is given here. Calls of active or inactive are those of the source. Unless noted, calls follow the shape of the dose curve; as a rule, active = well fitted curve in the direction sought with a large enough effect; inconclusive = small, poorly fitted or top-dose-only effect, or another doubt; inactive = no such curve, though single readings can be large; an effect the other way counts as inactive or inconclusive.
# Tests used:
# [1] = qHTS to identify inhibitors of the type 1 interferon - major histocompatibility complex class I in skeletal muscle: primary screen against the NCATS Pharmaceutical Collection (AID 1347407);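 also: luminescence of HiBiT knocked into endogenous HLA-B as interferon-induced MHC class I level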
# How it was run: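 HLA-B HiBiT myoblasts, dexamethasone-free growth medium + 4 ng/ml IFN-b; compounds pinned 1 h after seeding, […] from 46 uM; 24 h, 37 C, 5% CO2; lytic HiBiT detection, 10 min RT, luminescence.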
# [2] = target: Protein phosphatase 1D (Homo sapiens) (UniProt O15297); experiment: RapidFire Mass Spectrometry qHTS Assay for Modulators of WT P53-Induced Phosphatase 1 (WIP1) (AID 1347424);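 also: amount of dephosphorylated VEPPL-S-QETFS peptide product formed by WIP1; series mostly up to about 63 µM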
# Protein phosphatase 1D (Homo sapiens), sequence (O15297 whole entry, looked up): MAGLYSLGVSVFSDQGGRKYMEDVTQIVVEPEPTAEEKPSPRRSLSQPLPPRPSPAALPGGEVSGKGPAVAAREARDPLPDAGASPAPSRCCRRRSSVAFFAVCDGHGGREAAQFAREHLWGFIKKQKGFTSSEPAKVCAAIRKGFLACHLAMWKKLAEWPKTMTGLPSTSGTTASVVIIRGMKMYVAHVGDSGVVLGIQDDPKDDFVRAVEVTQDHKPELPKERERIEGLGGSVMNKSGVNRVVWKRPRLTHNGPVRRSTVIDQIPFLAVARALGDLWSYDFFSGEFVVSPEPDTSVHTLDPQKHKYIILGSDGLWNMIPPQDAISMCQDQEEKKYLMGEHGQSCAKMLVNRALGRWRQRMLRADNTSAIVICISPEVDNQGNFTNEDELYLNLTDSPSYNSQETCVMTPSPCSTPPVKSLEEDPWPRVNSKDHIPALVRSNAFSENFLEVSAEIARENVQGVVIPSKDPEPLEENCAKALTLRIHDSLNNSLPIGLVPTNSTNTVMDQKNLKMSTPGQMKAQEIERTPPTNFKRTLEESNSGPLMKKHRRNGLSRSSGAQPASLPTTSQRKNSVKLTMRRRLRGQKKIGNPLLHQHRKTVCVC
# How it was run: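 Mass-spectrometric measurement of dephosphorylated peptide after a 5 min room-temperature reaction of 10 nM WIP1 with 2 uM phosphopeptide, following 1 h compound preincubation in 30 mM MgCl2 buffer.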
# [3] = target: Protein phosphatase 1D (Homo sapiens) (UniProt O15297); experiment: Rhodamine-PBP qHTS Assay for Modulators of WT P53-Induced Phosphatase 1 (WIP1) (AID 1347425)
# How it was run: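 Read-out: Rhodamine-PBP fluorescence (ex 525/em 598 nm) for released Pi, read each minute for 11 min after adding 10 uM VEPPL-pS-QETFS; signal taken as f1 minus pre-substrate f0. Enzyme 5 nM WIP1 with 1 hr room-temperature compound preincubation.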
# [4] = Primary qHTS for inhibitors of La Crosse Virus (LACV) - induced cell death in SH-SY5Y cells (AID 1508616); also: potency is read from the fitted curve at half-maximal effect
# How it was run: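 Screening measures cell viability in LACV-infected SH-SY5Y cultures. Compound was added before virus (0.01 MOI), and ATP was detected by luminescence 6 days later.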
# [5] = A High-Content qHTS Against Drug Library for the Identification of Small Molecules that Inhibit DYT1 Early Onset Primary Dystonia-Associated Cell Pathology (AID 1645839; calls by dose curve; also: series mostly up to about 46 µM)
# How it was run: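 Induced EGFP-delE TorsinA cells are imaged after 48 h of compound treatment. Punctate fusion-protein distribution gives the %pathology value, while nuclei counts flag toxicity. Wild-type EGFP-hTOR1A cells define the normal pattern.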
# [6] = target: Cytochrome P450 2D6 (Homo sapiens) (UniProt P10635); experiment: Cytochrome P450 family 2 subfamily D member 6 (CYP2D6) small molecule antagonists: luciferase biochemical (cell-free) qHTS assay (AID 1645840; active = well fitted curve in the direction sought with a large enough effect in the repeat runs; an effect the other way counts as inactive or inconclusive; also: series mostly up to about 57 µM; nearly all actives have a fitted effect of over 55% in size)
# Cytochrome P450 2D6 (Homo sapiens), sequence (P10635 whole entry, looked up): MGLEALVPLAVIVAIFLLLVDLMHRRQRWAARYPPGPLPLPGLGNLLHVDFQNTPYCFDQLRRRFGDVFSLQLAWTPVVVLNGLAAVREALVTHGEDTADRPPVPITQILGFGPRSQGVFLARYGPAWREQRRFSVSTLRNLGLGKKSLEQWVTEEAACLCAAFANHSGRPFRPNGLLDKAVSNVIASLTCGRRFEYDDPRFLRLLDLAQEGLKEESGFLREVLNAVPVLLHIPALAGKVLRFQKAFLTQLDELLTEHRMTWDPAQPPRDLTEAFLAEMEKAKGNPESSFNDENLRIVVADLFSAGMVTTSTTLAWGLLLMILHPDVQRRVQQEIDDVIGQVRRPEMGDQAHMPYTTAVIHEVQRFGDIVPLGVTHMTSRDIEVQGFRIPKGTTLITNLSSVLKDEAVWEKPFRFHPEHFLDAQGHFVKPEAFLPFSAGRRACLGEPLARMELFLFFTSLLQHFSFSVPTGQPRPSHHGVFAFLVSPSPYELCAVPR
# How it was run: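 P450-Glo CYP2D6 system: proluciferin substrate converted by enzyme to luciferin, read by luminescence proportional to activity. Enzyme-substrate mix with compound 10 min at room temperature, then NADPH regeneration 1 h before detection reagent.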
# [7] = Primary qHTS for inhibitors of nuclear receptor binding SET domain protein 2 (NSD2) in an isogenic RCH-ACV NSD2 p.E1099K mutant (9B) (AID 1645876); also: nearly all actives have a fitted effect of over 70% in size; also: potency is read from the fitted curve at half-maximal effect
# [8] = target: Cytochrome P450 2C9 (Homo sapiens) (UniProt P11712); experiment: Cytochrome P450 family 2 subfamily C member 9 (CYP2C9) small molecule antagonists: luciferase biochemical (cell-free) qHTS assay (AID 1645842; active = well fitted curve in the direction sought with a large enough effect in the repeat runs; an effect the other way counts as inactive or inconclusive; also: nearly all actives have a fitted effect of over 55% in size; also: potency is read from the fitted curve at half-maximal effect)
# Cytochrome P450 2C9 (Homo sapiens), sequence (P11712 whole entry, looked up): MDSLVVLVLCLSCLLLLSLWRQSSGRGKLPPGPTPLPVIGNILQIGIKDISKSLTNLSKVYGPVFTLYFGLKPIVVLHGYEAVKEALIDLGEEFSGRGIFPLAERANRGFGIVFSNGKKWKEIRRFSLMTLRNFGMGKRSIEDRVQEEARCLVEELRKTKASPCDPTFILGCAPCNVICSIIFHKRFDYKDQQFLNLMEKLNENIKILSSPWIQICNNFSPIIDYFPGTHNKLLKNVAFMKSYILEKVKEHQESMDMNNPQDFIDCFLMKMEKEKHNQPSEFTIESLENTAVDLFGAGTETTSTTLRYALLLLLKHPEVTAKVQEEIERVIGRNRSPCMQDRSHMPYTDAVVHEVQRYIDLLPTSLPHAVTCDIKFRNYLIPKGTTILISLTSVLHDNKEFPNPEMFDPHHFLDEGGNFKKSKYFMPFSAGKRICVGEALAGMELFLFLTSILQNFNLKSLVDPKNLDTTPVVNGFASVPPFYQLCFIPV
# How it was run: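 P450-Glo CYP2C9 system: proluciferin substrate with enzyme in mix containing 0.4% BSA, 10 min at room temperature, then NADPH regeneration solution added and incubated 1 h at 37C. Detection reagent stopped reaction; luminescence read after 20 min as RLU.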
# [9] = target: Calcium and integrin-binding protein 1 (Homo sapiens) (UniProt Q99828); experiment: Primary qHTS for Identification of Calcium Integrin Binding Protein 1 (CIB1) Competitor (AID 1508620);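 also: GST tagged CIB1 binding a fluorescein labelled alphaIIb integrin peptide tracer; top concentration of the series differs between compounds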
# Calcium and integrin-binding protein 1 (Homo sapiens), sequence (Q99828 whole entry, looked up): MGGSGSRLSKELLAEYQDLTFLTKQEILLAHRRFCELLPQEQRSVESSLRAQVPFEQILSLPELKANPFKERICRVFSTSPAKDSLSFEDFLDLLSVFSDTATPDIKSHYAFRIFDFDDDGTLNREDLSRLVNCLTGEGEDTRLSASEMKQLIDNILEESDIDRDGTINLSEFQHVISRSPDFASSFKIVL
# How it was run: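 Fluorescence polarization competition: CIB1-GST (1 uM final) preincubated with compound 15 min at room temperature, then FITC-labeled alphaIIb peptide (100 nM final) added for another 15 min. Polarization read at Ex 480/Em 540.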
# [10] = Primary qHTS for small molecule stabilizers of the endoplasmic reticulum resident proteome: Secreted ER Calcium Modulated Protein (SERCaMP) assay (AID 1508630); also: potency is read from the fitted curve at half-maximal effect
# How it was run: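 The SH-SY5Y reporter protocol was run at 3 concentrations up to 38.3 uM (primary) or 11 concentrations (follow-up): 16 h compound, 100 nM thapsigargin for 4 h, then extracellular luciferase luminescence.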
# [11] = qHTS for inhibitors of adenylyl cyclases using a fission yeast platform: a pilot screen against the NCATS LOPAC library (AID 1347410)
# How it was run: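 Read-out: fbp1-GFP fluorescence by laser scanning cytometry (488 nm laser), a gain of signal when AC/cAMP-PKA signalling is inhibited. Strain CHP2027 expressing AC9, GNAS and PDE4D2; compounds at up to 57 µM; 18 h, 30C.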
# [12] = qHTS to identify inhibitors of the type 1 interferon - major histocompatibility complex class I in skeletal muscle: primary screen against the NCATS Mechanism Interrogation Plate v5.0 (MIPE) Libary (AID 1347411); also: nearly all actives have a fitted effect of over 65% in size; also: potency is read from the fitted curve at half-maximal effect
# How it was run: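 IFN-beta-driven (4 ng/ml) HLA-B-HiBit expression in CRISPR-tagged C25cl48 myoblasts; compounds 11-pt, 1:3, max 46 uM, 24 hr exposure; lytic NanoLuc complementation luminescence.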
# [13] = Validation qHTS assay for inhibitors of Activation Induced Cytidine Deaminase (AID): UDG Counterscreen signal (AID 1347427)
# How it was run: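 Fluorescence at 560 nm excitation, 665 nm emission reports UDG signal after 250 mM NaOH (2x) addition and 30 min. Enzymes (AID 1 uM, UDG 2 U/mL, at 4/3x) preincubated 10 min with compound, then 4 h with 4x 250 nM DJC20/DJC23 substrate at room temperature.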
# [14] = target: Single-stranded DNA cytosine deaminase (Homo sapiens) (UniProt Q9GZX7); experiment: Validation qHTS assay for inhibitors of Activation Induced Cytidine Deaminase (AID): AID signal (AID 1347429)
# Single-stranded DNA cytosine deaminase (Homo sapiens), sequence (Q9GZX7 whole entry, looked up): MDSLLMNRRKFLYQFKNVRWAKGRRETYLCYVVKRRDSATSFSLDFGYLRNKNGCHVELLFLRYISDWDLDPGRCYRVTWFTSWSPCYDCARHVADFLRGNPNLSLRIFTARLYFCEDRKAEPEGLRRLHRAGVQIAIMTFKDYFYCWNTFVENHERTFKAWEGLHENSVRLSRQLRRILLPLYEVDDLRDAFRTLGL
# How it was run: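 Compounds (up to 114 uM final) are tested against AID plus UDG using DJC20/DJC23 FRET substrate. Reactions incubate 4 hr at room temperature, receive NaOH for 30 min, and are read at Ex 540/Em 590 nm.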
# [15] = target: Calcium and integrin-binding protein 1 (Homo sapiens) (UniProt Q99828); experiment: Validation qHTS for Identification of Calcium Integrin Binding protein 1 (CIB1) Competitor (AID 1508618)
# How it was run: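 CIB1-GST (1 uM final) in 5 mM HEPES pH 7.4, 125 mM NaCl, 5 mM CaCl2, 0.01% Tween20 was preincubated 15 min at room temperature with compound (up to 114 uM), then FITC-alphaIIb peptide (100 nM) added for 15 min; fluorescence polarization read.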
# Papain (Carica papaya) = Papain (Carica papaya) (UniProt P00784); experiment: Primary qHTS assay for inhibitors of the protease papain (AID 1645873);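 also: papain turnover of Z-FR-AMC read as the AMC fluorescence gain over 10 min; series mostly up to about 50 µM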
# Papain (Carica papaya), sequence (P00784 whole entry, looked up): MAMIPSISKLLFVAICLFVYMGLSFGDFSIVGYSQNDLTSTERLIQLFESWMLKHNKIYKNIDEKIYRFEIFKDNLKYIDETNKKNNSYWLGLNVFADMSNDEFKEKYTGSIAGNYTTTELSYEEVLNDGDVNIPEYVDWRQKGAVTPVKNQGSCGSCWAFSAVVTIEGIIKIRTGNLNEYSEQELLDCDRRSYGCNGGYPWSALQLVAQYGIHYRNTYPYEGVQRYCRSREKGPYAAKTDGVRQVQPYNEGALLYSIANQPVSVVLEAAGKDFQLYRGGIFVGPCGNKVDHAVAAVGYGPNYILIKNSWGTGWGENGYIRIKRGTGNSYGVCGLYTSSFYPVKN
# [16] = target: N-terminal Xaa-Pro-Lys N-methyltransferase 1 (Homo sapiens) (UniProt Q9BV86); experiment: Confirmatory qHTS for Inhibitors of N-terminal methyltransferase 1 (NTMT1): MTaseGlo Assay (AID 1645874); settings: NTMT1 enzyme, MTase-Glo SAH luminescence; also: potency is read from the fitted curve at half-maximal effect; nearly all actives have a fitted effect of over 65% in size
# N-terminal Xaa-Pro-Lys N-methyltransferase 1 (Homo sapiens), sequence (Q9BV86 whole entry, looked up): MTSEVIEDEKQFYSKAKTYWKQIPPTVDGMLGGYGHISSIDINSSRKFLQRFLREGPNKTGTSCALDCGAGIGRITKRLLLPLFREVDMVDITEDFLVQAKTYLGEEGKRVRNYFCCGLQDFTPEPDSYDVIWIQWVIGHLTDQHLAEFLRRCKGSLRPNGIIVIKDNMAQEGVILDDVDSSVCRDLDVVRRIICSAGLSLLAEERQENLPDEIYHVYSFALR
# How it was run: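 SPKRIA peptide at 1 uM was methylated by 125 nM NTMT1 using 100 uM SAM over 30 min at room temperature, following a 15 min compound preincubation. Product SAH was detected luminescently.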
# [17] = Cell Viability qHTS for small molecule stabilizers of the endoplasmic reticulum resident proteome (AID 1508629); settings: cell viability counter-screen, 100 nM thapsigargin for final 4 h;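 also: human SH-SY5Y neuroblastoma cells carrying the GLuc-SERCaMP reporter; compound exposure about 46 h in total before the viability read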
compound,measurement,setting,value
CC(C(=O)O)c1ccc(C(=O)c2ccccc2)s1 (configuration not stated),Potency,[1],inactive
same,Potency,[2],inactive
same,outcome,[3],inactive
same,Potency,[4],inactive
same,Potency,[5],inactive
same,Potency,[6],inactive
same,Potency,[7],inactive
O=C1CN(/N=C/c2ccc([N+](=O)[O-])o2)C(=O)N1,Potency,[1],inactive
same,Potency,[2],inactive
same,outcome,[3],inactive
same,Potency,[4],inactive
same,Potency,[5],inactive
same,Potency,[8],inactive
CC(C)(C)c1nnc(NS(=O)(=O)c2ccc(N)cc2)s1,Potency,[1],inactive
same,Potency,[2],inactive
same,Potency,[4],inactive
same,Potency,[9],inactive
same,Potency,[10],inactive
same,Potency,[5],inactive
same,Potency,[6],inactive
same,Potency,[7],inactive
CC(C(=O)O)c1ccc2c(c1)[nH]c1ccc(Cl)cc12 (configuration not stated),Potency,[1],inactive
same,Potency,[4],inactive
same,Potency,[5],inactive
same,Potency,[6],inactive
same,Potency,[8],inactive
same,Potency,[7],inactive
Nc1nc2ccc([N+](=O)[O-])cc2s1,Potency,[1],inactive
same,Potency,[2],inactive
same,Potency,[4],inactive
same,Potency,[5],inactive
same,Potency,[7],21.7 µM (active)
C#CC1(O)CC[C@H]2[C@@H]3CCC4=CCCC[C@@H]4[C@H]3CC[C@@]21C (some centres not stated),Potency,[1],inactive
same,Potency,[2],inactive
same,outcome,[3],inactive
same,Potency,[4],inactive
same,Potency,[10],inactive
same,Potency,[8],1.74 µM (active)
COc1ccc(-c2cc(=S)ss2)cc1,Potency,[1],inactive
same,Potency,[2],inactive
same,Potency,[4],inactive
same,Potency,[10],inactive
same,Potency,[5],inactive
same,Potency,[7],inactive
O=C1NC(=O)/C(=C/c2ccc(-c3ccc(F)cc3O)o2)S1,outcome,[11],inactive
same,Potency,[12],inactive
same,Potency,[13],inactive
same,Potency,[14],inactive
same,Potency,[4],inactive
same,outcome,[15],inactive
same,Potency,[10],inactive
same,Potency,Papain (Carica papaya),inactive
same,Potency,[16],34.5 µM (active)
same,Potency,[7],14.8 µM (active)
COc1cc(NC(C)CCCN)c2ncccc2c1 (configuration not stated),Potency,[1],inactive
same,Potency,[2],inactive
same,Potency,[4],inactive
same,Potency,[7],6.68 µM (active)
CCOC(=O)N1CCN(/[N+]([O-])=N/Oc2ccc([N+](=O)[O-])cc2[N+](=O)[O-])CC1,outcome,[11],inactive
same,Potency,[12],20.8 µM (active)
same,Potency,[13],inactive
same,Potency,[14],inactive
same,Potency,Papain (Carica papaya),inactive
same,Potency,[7],7.42 µM (active)
O=C(O)CNC(=O)C(CS)Cc1ccccc1 (configuration not stated),outcome,[11],inactive
same,Potency,[13],inactive
same,Potency,[14],inactive
same,Potency,[4],inactive
same,outcome,[15],inactive
same,Potency,[10],inactive
same,Potency,Papain (Carica papaya),inactive
Nc1ncnc2c1ncn2[C@@H]1O[C@H](COP(=O)(O)OP(=O)(O)OP(=O)(O)OP(=O)(O)OC[C@@H]2O[C@H](n3cnc4c(N)ncnc43)[C@@H](O)[C@H]2O)[C@@H](O)[C@H]1O,outcome,[11],inactive
same,Potency,[13],inactive
same,Potency,[14],inactive
same,Potency,[4],inactive
same,outcome,[15],inactive
same,Potency,[10],inactive
same,Potency,Papain (Carica papaya),inactive
COc1cc(OC)c(/C=C2/C(=O)Nc3ccccc32)c(OC)c1,outcome,[11],inactive
same,Potency,[13],inactive
same,Potency,[14],inactive
same,Potency,[4],0.891 µM (active)
same,outcome,[15],inactive
same,Potency,[10],inactive
C[N+]1(C)CCC(OC(=O)C(c2ccccc2)c2ccccc2)CC1,outcome,[11],inactive
same,Potency,[13],inactive
same,Potency,[14],inactive
same,Potency,[4],inactive
same,outcome,[15],inactive
same,Potency,[10],inactive
same,Potency,Papain (Carica papaya),inactive
CO/N=C(\C(=O)N[C@@H]1C(=O)N2C(C(=O)O)=C(COC(C)=O)CS[C@H]12)c1csc(N)n1,outcome,[11],inactive
same,Potency,[13],inactive
same,Potency,[14],inactive
same,Potency,[4],inactive
same,outcome,[15],inactive
same,Potency,[10],inactive
same,Potency,[6],inactive
same,Potency,[8],inactive
same,Potency,Papain (Carica papaya),inactive
O=Nc1ccc2oc(=O)ccc2c1,outcome,[11],inactive
same,Potency,[13],inactive
same,Potency,[14],inactive
same,Potency,[4],inactive
same,outcome,[15],inactive
same,Potency,[10],inactive
same,Potency,Papain (Carica papaya),inactive
CCCCCCCC/C=C\CCCCCCCC(=O)NCCO,outcome,[11],inactive
same,Potency,[13],inactive
same,Potency,[14],inactive
same,Potency,[4],inactive
same,outcome,[15],inactive
same,max response,[17],21.6%
same,Potency,[10],12.6 µM (active)
same,Potency,Papain (Carica papaya),inactive
Cc1cc(NC(=O)Nc2ccc3c(ccn3C)c2)sn1,outcome,[11],inactive
same,Potency,[13],inactive
same,Potency,[14],inactive
same,Potency,[4],inactive
same,outcome,[15],inactive
same,Potency,[10],inactive
same,Potency,Papain (Carica papaya),inactive
